These results are taken from PubChem BioAssay (Tox21).

For test [1], the target named is Thyrotropin-releasing hormone receptor (Homo sapiens) (UniProt P34981). The experiment in a line: qHTS assay to identify small molecule agonists of the thyrotropin-releasing hormone receptor (TRHR) signaling pathway (AID 1346891; calls by dose curve;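 further: HEK293 cells expressing TRHR with calcium dye readout; series mostly up to about 58 µM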). The procedure, abridged: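 Kinetic fluorescence (3 min, 1 s intervals) reported intracellular calcium after compound transfer onto TRHR-Hek293 cells pre-loaded with dye for 2 h at 37 °C.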
Chain of Thyrotropin-releasing hormone receptor (Homo sapiens) (P34981 whole entry, looked up): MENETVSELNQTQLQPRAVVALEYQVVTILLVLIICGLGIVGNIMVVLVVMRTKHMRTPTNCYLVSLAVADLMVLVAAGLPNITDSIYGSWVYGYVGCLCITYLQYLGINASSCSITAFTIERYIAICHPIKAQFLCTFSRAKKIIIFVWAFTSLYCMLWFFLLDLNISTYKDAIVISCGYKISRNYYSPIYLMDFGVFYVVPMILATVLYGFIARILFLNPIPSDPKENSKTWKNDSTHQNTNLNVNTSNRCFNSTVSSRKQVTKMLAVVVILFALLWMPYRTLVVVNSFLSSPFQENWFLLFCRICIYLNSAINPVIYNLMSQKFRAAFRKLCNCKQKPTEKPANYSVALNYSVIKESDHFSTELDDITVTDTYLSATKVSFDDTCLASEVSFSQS

Test [2] is described as follows: Human pregnane X receptor (PXR) small molecule agonists, qHTS cell viability counter screen (AID 1346977). Further: nearly all actives have a fitted effect of over 50% in size. Further: potency means the concentration at half of the fitted maximal effect. The procedure, abridged:
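HepG2 cells stably carrying the PXR-Luc reporter are cultured with 5% charcoal-stripped FBS and treated with compounds for 24hr. CellTiter-Fluor is added at 23hr and fluorescence is read after 1hr.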
A general note: In qHTS, concentration-response curves come from the screen itself.

Test [3] in a line: Caspase-3/7 induction in HepG2 cells by small molecules, qHTS assay (AID 1346978). Further: nearly all actives have a fitted effect of over 15% in size. Further: potency means the concentration at half of the fitted maximal effect. The procedure, abridged: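 Caspase-3/7 induction was measured by Caspase-Glo 3/7 luminescence (30 min, room temperature) after a 17 hr compound exposure of wild-type HepG2 cells seeded at 2,000 per well and pre-incubated 5 hr.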
The nature of test [4]: Caspase-3/7 induction in CHO-K1 cells by small molecules, qHTS cell viability counter screen (AID 1346979). Further: nearly all actives have a fitted effect of over 35% in size. Further: potency means the concentration at half of the fitted maximal effect. The procedure, abridged:
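Seeding: 1,500 CHO-K1 cells/well. Rest: 5hr, 37C. Treatment: compounds in DMSO, 16hr. Read: CellTiter-Fluor, 1hr, fluorescence.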

A short description of test [5]: Caspase-3/7 induction in CHO-K1 cells by small molecules, qHTS assay (AID 1346980). Further: nearly all actives have a fitted effect of over 15% in size. The procedure, abridged: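 Luminescent Caspase-Glo 3/7 read (30min, room temperature) quantified apoptosis induction. Cells were wild-type CHO-K1, treated with compound for 17hr at 37 C and 5% CO2.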
Test [6] can be described thus: Caspase-3/7 induction in HepG2 cells by small molecules, qHTS cell viability counter screen (AID 1346981). Further: nearly all actives have a fitted effect of over 30% in size. Further: potency means the concentration at half of the fitted maximal effect. The procedure, abridged: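 After a 5-hr attachment period at 37 C and 5% CO2, wild-type HepG2 cells received compounds in DMSO. Sixteen hours later CellTiter-Fluor was dispensed and the fluorescent signal quantified after a further hour.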
The target in test [7] is Nuclear receptor subfamily 1 group I member 2 (Homo sapiens) (UniProt O75469). The test can be described thus: Human pregnane X receptor (PXR) small molecule agonists, qHTS assay (AID 1346982). Further: nearly all actives have a fitted effect of over 35% in size. Further: potency means the concentration at half of the fitted maximal effect. The procedure, abridged: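 Tox21 qHTS; PXR-Luc HepG2; compounds pinned from DMSO; 24 hr, 37 C; ONE-Glo luciferase detection, 30 min room temperature.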
Chain of Nuclear receptor subfamily 1 group I member 2 (Homo sapiens) (O75469 whole entry, looked up): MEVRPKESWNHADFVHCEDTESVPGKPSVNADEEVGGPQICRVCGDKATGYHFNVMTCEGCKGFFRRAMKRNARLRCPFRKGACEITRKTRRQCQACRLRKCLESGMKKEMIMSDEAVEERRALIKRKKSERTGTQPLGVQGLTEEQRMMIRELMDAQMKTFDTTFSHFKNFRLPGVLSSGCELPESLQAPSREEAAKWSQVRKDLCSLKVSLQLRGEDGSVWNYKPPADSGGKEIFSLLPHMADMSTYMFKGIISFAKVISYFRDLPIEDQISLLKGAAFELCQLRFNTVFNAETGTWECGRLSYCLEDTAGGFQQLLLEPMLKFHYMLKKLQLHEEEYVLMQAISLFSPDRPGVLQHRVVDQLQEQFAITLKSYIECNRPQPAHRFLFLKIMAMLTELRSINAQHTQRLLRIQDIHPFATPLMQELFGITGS

Where “and” joins values, the source holds several entries; their conditions need not be identical. Identical values can stand only once. Results filed as inconclusive are left out. More than one record can exist for a structure, and the calls need not agree. Calls of active or inactive are those of the source. Unless noted, the call rests on the fitted dose curve; in most records, active means well fitted curve in the direction sought with a large enough effect in the repeat runs; inconclusive means weak or mixed curves; inactive means no such curve, though single readings can be large; an effect the other way counts as inactive or inconclusive.

For `CCCCNC(=O)n1c(NC(=O)OC)nc2ccccc21`, the Potency result in test [1], in test [2], in test [5] and in test [6] was “inactive” each time. Further, the Potency was 6.08 µM (active) and inactive in test [3]; 30.6 µM (active) in test [4]; 60.8 µM (active) in test [7].

With `CCOP(=S)(OCC)O/N=C(\C#N)c1ccccc1`, the Potency result in test [1], in test [2], in test [3], in test [4], in test [5] and in test [6] was “inactive” in each case. The Potency in test [7] was 30.6 µM (active).

Turning to `Cc1cccc(N)c1N`, the Potency result in test [1], in test [2], in test [3], in test [4], in test [5] and in test [6] was “inactive” in each case. The Potency in test [7] was 26.4 µM (active) and 54.5 µM (active).

`Cc1ccccc1[N+](=O)[O-]`: the Potency entry in test [1], in test [2], in test [3], in test [4], in test [5] and in test [6] was “inactive” each time. For the same molecule, in test [7], the Potency result is “inactive”.

Consider `CNC(=O)N(C)c1nnc(C(C)(C)C)s1`, for which the Potency result in test [1], in test [2], in test [3], in test [4], in test [5] and in test [6] was “inactive” in each case. The Potency in test [7] was 54.5 µM (active).

Consider `C=C(C)C(=O)OCC1CO1` (centres undefined), for which the Potency result in test [1], in test [2], in test [3], in test [4], in test [5] and in test [6] was “inactive” throughout. Also, the Potency entry in test [7] was “inactive”.

Consider `CC(O)CCO` (centres undefined), for which the Potency entry in test [1], in test [2], in test [3], in test [4], in test [5] and in test [6] was “inactive” in each case. The Potency result in test [7] is “inactive”.

For `O=C(O)C(F)(F)C(F)(F)C(F)(F)C(F)(F)C(F)(F)C(F)(F)C(F)(F)F`, the Potency result in test [1], in test [2], in test [3], in test [4], in test [5] and in test [6] was “inactive” in each case. For the same molecule, the Potency result in test [7] was “inactive”.

Regarding `COP(=O)(OC)OC`, the Potency entry in test [1], in test [3], in test [5] and in test [6] was “inactive” throughout. Further, the Potency in test [2] was 44.7 µM (active) and inactive; in test [4] it was 30.9 µM (active) and inactive; in test [7], 61.6 µM (active) and inactive.

As for `CCC(CC)Nc1c([N+](=O)[O-])cc(C)c(C)c1[N+](=O)[O-]`, the Potency entry in test [1], in test [2], in test [3], in test [4], in test [5] and in test [6] was “inactive” in each case. The Potency in test [7] is 61.9 µM (active) and inactive.

With `COP(=S)(OC)Oc1ccc([N+](=O)[O-])cc1`, the Potency entry in test [1], in test [2], in test [3], in test [5], in test [6] and in test [7] was “inactive” each time. In addition, the Potency in test [4] is 68.7 µM (active) and inactive.

As for `S=C1NCCN1`, the Potency result in test [1], in test [2], in test [3], in test [4], in test [5] and in test [6] was “inactive” throughout.

`CCN(N=O)C(N)=O`: the Potency result in test [1], in test [2], in test [3], in test [4], in test [5] and in test [6] was “inactive” each time. In addition, the Potency entry in test [7] is “inactive”.

On to `Nc1ccncc1`, for which the Potency result in test [1], in test [2], in test [3], in test [4], in test [5] and in test [6] was “inactive” each time. The Potency result in test [7] is “inactive”.

Take `CCCCN(CC)c1c([N+](=O)[O-])cc(C(F)(F)F)cc1[N+](=O)[O-]`: the Potency result in test [1], in test [2], in test [3], in test [4], in test [5] and in test [6] was “inactive” in each case. Also, the Potency in test [7] was 27.7 µM (active) and 7.7 µM (active).

With `Cc1ccc(OP(=O)(Oc2ccc(C)cc2)Oc2ccc(C)cc2)cc1`, the Potency result in test [1], in test [2], in test [5] and in test [6] was “inactive” throughout. Besides, the Potency is 967 nM (active) and inactive in test [3]; 27.3 µM (active) and inactive in test [4]; 5.44 µM (active) and 13.7 µM (active) in test [7].

On to `CCN(CC)C(=O)SCc1ccc(Cl)cc1`, for which the Potency result in test [1], in test [2], in test [3], in test [4], in test [5] and in test [6] was “inactive” each time. In addition, the Potency in test [7] is 56.1 µM (active).

As to `COP(=S)(OC)Oc1cc(Cl)c(Cl)cc1Cl`, the Potency entry in test [1], in test [2], in test [3], in test [4], in test [5] and in test [6] was “inactive” in each case. Moreover, the Potency in test [7] is 30.4 µM (active) and inactive.

Turning to `Nc1ccc(-c2ccccc2)cc1`, the Potency entry in test [1], in test [2], in test [3], in test [5] and in test [6] was “inactive” in each case. Also, the Potency in test [4] was 56 µM (active) and inactive; in test [7], 28.1 µM (active) and 30.6 µM (active).

Take `C=C(C)[C@H]1Cc2c(ccc3c2O[C@@H]2COc4cc(OC)c(OC)cc4[C@@H]2C3=O)O1`: the Potency result in test [1], in test [3], in test [5] and in test [7] was “inactive” each time. Also, the Potency in test [2] was 112 nM (active) and 2.17 µM (active) and 298 nM (active); in test [4] it was 175 nM (active) and 770 nM (active) and 7.5 µM (active); in test [6], 39.1 µM (active) and 30.6 µM (active) and 5.31 µM (active).

Regarding `COc1ccc(C=O)cc1`, the Potency result in test [1], in test [2], in test [3], in test [4], in test [5] and in test [6] was “inactive” in each case. The Potency result in test [7] was “inactive”.

For `CCCCC(CC)COC(=O)c1ccc(C(=O)OCC(CC)CCCC)c(C(=O)OCC(CC)CCCC)c1` (centres undefined), the Potency result in test [1], in test [2], in test [3], in test [4], in test [5] and in test [6] was “inactive” in each case. Moreover, in test [7], the Potency result is “inactive”.

Consider `O=P(O)(O)CCCl`, for which the Potency entry in test [1], in test [2], in test [3], in test [4], in test [5] and in test [6] was “inactive” in each case. Also, in test [7], the Potency result was “inactive”.

Take `O=[N+]([O-])c1cccc2ccccc12`: the Potency result in test [1], in test [2], in test [3], in test [4], in test [5] and in test [6] was “inactive” throughout. Also, the Potency entry in test [7] is “inactive”.

With `CC(C)N(C(=O)SCC(Cl)=C(Cl)Cl)C(C)C`, the Potency result in test [1], in test [2], in test [3], in test [4], in test [5] and in test [6] was “inactive” in each case. Moreover, in test [7], the Potency result is “inactive”.
